TSHR antagonist = human thyrotropin receptor antagonism | P16473 | TSHR-expressing cells, TSH-stimulated cAMP HTRF, 2 h; stronger effect = lower value | activity change, negative = inhibition, % at 11.5 µM | 0.2% of 330,000 active;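 active = activity change below a set negative limit, meaning inhibition stronger than a set level, cut at about -70% in these data; inconclusive = activity change between two set negative limits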
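TSHR-expressing cells were treated with compounds, then stimulated with TSH at EC80 (4nM final) for 2 hours at 37 deg C. Cellular cAMP was measured by HTRF competition between lysate cAMP and cAMP-d2 for a cryptate-labelled anti-cAMP antibody.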
ELG1 DNA repair = inhibitors of ELG1-dependent DNA repair in HEK293T cells. 2.3% of 330,000 active. HEK293T ELG1-luciferase reporter, luminescence, 16 h; DNA damage induced by 5-fluorouridine. AID 504467. Potency, µM (titrated, usually from 46.1 µM), without a hit: at the highest dose activity change, negative = inhibition, hits mostly inhibitors; also: potency is read from the fitted curve at half-maximal effect; nearly all actives have a fitted effect of over 55% in size
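In this reporter screen, reduction of luminescence relative to DMSO vehicle indicated activity. Compounds and 5-fluorouridine were added together to 2,000 cells per well, incubated for 16 hr at 37 °C, then developed with ONE-Glo.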
VP16 counter = inhibits Gal4-VP16 luciferase reporter, ROR gamma counter-screen | Drosophila S2 Gal4-VP16 UAS-luciferase, luminescence, 20 h | Potency, µM (doses to about 53.6 µM), without a hit: top-dose activity, negative = inhibition, hits mostly inhibitors | AID 2546 | 3.5% of 310,000 active;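 also: Gal4-VP16 expression switched on by copper sulfate through the metallothionein promoter; potency is read from the fitted curve at half-maximal effect; nearly all actives have a fitted effect of over 50% in size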
Coupling enz = counter-screen for Giardia aldolase inhibitors: coupling enzyme system; coupling enzyme system counterscreen, AmpLite Red fluorescence; activity change, negative = inhibition, % at 58.2 µM, hits read low; 0.67% of 290,000 active; AID 2472; in the data active = activity change below about -30%
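Final compound at 57.5 uM, incubated 10 min at RT with coupling enzyme reagent (glyceraldehyde-3-phosphate), then 20 min with substrate and AmpLite Red detection. Fluorescence read at 525/598 nm; tests interference with the coupling assay, not aldolase inhibition.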
RORgamma inh = blocks mouse ROR gamma transcriptional activity | P51450 | Drosophila S2 Gal4-RORgamma UAS-luciferase reporter, 20 h | Potency, µM (doses to about 53.6 µM), for the others: at the top dose activity change, negative = inhibition, actives largely listed as inhibitors | 5.4% of 310,000 active | AID 2551; also: potency is read from the fitted curve at half-maximal effect; nearly all actives have a fitted effect of over 60% in size
Target sequence (P51450 whole entry, looked up, the tested form may be a part): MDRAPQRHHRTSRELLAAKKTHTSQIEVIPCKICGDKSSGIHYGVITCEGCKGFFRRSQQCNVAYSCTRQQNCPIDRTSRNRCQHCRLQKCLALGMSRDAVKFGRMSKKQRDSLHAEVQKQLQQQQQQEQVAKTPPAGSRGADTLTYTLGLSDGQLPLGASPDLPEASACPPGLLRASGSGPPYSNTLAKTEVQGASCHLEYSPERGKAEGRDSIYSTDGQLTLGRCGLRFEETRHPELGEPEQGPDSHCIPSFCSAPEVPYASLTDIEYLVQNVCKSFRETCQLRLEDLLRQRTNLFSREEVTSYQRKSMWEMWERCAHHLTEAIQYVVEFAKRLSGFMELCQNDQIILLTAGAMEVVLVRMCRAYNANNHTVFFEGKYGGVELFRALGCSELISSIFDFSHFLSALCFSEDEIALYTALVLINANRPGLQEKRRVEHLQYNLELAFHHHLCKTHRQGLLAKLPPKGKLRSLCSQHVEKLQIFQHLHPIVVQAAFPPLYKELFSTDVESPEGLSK
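ROR gamma transcriptional activity was tracked as Gal4-UAS luciferase output in stably transfected Drosophila Schneider cells, with compound added 1 hr before 700 uM copper sulfate induction and a 20 hr ambient-temperature incubation.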
* hit, by the source's call; ? = inconclusive; · = not tested or not shown. In the library only some 8% were active in any assay of this set; here they are far more common. Unless noted, calls follow the shape of the dose curve; as a rule, active = well fitted curve in the direction sought with a large enough effect; inconclusive = small, poorly fitted or top-dose-only effect, or another doubt; inactive = no such curve, though single readings can be large; an effect the other way counts as inactive or inconclusive. % is scaled to controls: 0 for no effect and ±100 for the full control effect.

SMILES | TSHR antagonist | ELG1 DNA repair | VP16 counter | Coupling enz | RORgamma inh
N#C/C(=C/c1ccc(N2CCCCC2)o1)c1cccc(F)c1 | -2 | ? | 10µM* | -29 | 7.1µM*
COc1cc2c(cc1OC)CN(C(=O)C1CCCN(C(=O)c3ccc(Cl)cc3)C1)CC2 (stereo unspecified) | 0 | -11% | · | · | ·
CS(=O)(=O)N1CCC2(CC1)CN(c1ncccn1)C2 | · | · | 10% | -1 | -15%
O=C(CSc1ccc2c(c1)OCCO2)NC(=O)NC1CCCC1 | 19 | 0.73µM* | ? | 0 | ?
CCn1c(O)c(N=NC2=NC(=O)CS2)c2ccccc21 | 3 | ? | ? | -4 | 10µM*
COc1ccccc1N1CCN(C2CCCN(C(=O)CN3CCCCC3=O)C2)CC1 (stereo unspecified) | 19 | 7% | -1% | 5 | -45%
Cc1cc(-c2csc(NC(=O)c3ccc(S(=O)(=O)N(C)C)cc3)n2)c(C)n1-c1ccccc1 | -8 | 9.2µM* | 0% | 1 | -26%
NC(=O)c1cc[n+](CC2=C(C(=O)O)N3C(=O)[C@@H](NC(=O)[C@@H](c4ccccc4)S(=O)(=O)[O-])[C@H]3SC2)cc1 | -5 | · | · | · | ·
CCOc1ccc(S(=O)(=O)N2CCN(C(=O)c3ccccc3Cc3ccccc3)CC2)cc1 | -4 | 4% | · | · | ·
COc1ccc(Nc2ncc(C(=O)N3CCC(C(N)=O)CC3)c3ccccc23)cc1 | -10 | 4% | 9% | -1 | 3%
COc1cc2c(cc1OC)C(c1ccc(-c3ccc(Cl)cc3Cl)o1)=NCC2 | -29 | ? | 20µM* | 0 | 6.3µM*
COc1ccc(C2c3c(-c4ccccc4O)n[nH]c3C(=O)N2Cc2ccco2)cc1OC (stereo unspecified) | 5 | 0% | -3% | -1 | 7%
CC(=O)c1cccc(NC(=O)c2cc(Cl)sc2Cl)c1 | -8 | ? | 4% | 0 | 30%
O=C(c1ccco1)N1CCC2(CCCN(C(c3ccccc3)c3ccccc3)C2)CC1 | · | · | 0% | -2 | 37%
COc1ccc(CN(C(=O)Cn2nnc(-c3ccc(C)o3)n2)C(C(=O)NCC2CCCO2)c2ccco2)cc1 (stereo unspecified) | -1 | ? | 7.1µM* | 2 | 5µM*
CCOc1cc2c(C#N)c(N3CCCCC3)nc(N)c2c(N)n1 | -3 | 1% | -1% | -48* | -21%
COC(=O)CNc1nc(-c2cccnc2)nc2ccccc12 | 22 | -11% | -14% | 1 | 14%
O=C(Cn1c(=O)[nH]c2sc3c(c2c1=O)CCCC3)NCC1CCCO1 (stereo unspecified) | 2 | 21% | -6% | -1 | -1%
CS(=O)(=O)c1ccccc1-c1nnc(NC(=O)c2ccc(S(=O)(=O)N3CCCC3)cc2)o1 | 11 | 7% | · | · | ·
COC(=O)Cc1ccc(NC(=S)NCc2ccccc2OC)cc1 | 1 | 15% | 25µM* | -4 | 8.9µM*
O=S(=O)(c1ccc(NC(=S)N/N=C/c2c3ccccc3cc3ccccc23)cc1)N1CCOCC1 | -2 | ? | 7.1µM* | -9 | ?
Cc1ccccc1OCC(=O)N/N=C/c1ccccn1 | -4 | -18% | 7% | -1 | 14µM*
COc1ccc(-n2c(=O)c3c4c(sc3n3c(=S)[nH]nc23)CCC4)cc1 | -16 | -17% | -13% | 1 | 11µM*
C=CCOc1ccc2oc(=O)cc(C)c2c1 | 2 | 11% | -12% | -1 | 1%
O=C(Nc1ccc(Cl)c([N+](=O)[O-])c1)c1ccc(NCCCN2CCOCC2)c([N+](=O)[O-])c1 | -2 | -3% | ? | 4 | 5µM*
SMILES | TSHR antagonist | ELG1 DNA repair | VP16 counter | Coupling enz | RORgamma inh
CC(C)c1ccc(/C=C2\SC(=O)N(CC(=O)NCCCn3ccnc3)C2=O)cc1 | 1 | ? | ? | 2 | ?
O=C(NCc1ccncc1)C1CCN(S(=O)(=O)c2ccc(Cl)c(C(F)(F)F)c2)CC1 | -3 | ? | · | · | ·
O=C(NC(=O)c1ccccc1)Nc1ccccn1 | 2 | ? | 1.6µM* | · | 0.5µM*
CCOc1cccc(C(=O)N(Cc2cccc(F)c2)C2CCS(=O)(=O)C2)c1 (stereo unspecified) | 14 | 8% | -3% | 2 | -1%
COc1ccc(/C=C2\C(=O)NC(=S)N2C(=O)c2ccc(C)cc2)cc1 | -35 | 16% | ? | 0 | 22µM*
CCN1CCCC(Sc2nc3c([nH]2)c(=S)n(C)c(=O)n3C)C1 (stereo unspecified) | -7 | 3% | 6.3µM* | -9 | 4µM*
COc1ccc(/C=N/NC(=O)c2ccn[nH]2)cc1COc1ccc([N+](=O)[O-])c(C)c1 | -8 | ? | -21% | -1 | 33%
Oc1cccc2c(NC(=S)Nc3ccc(SC(F)F)cc3)cccc12 | 8 | -1% | 7.9µM* | -43* | 6.3µM*

High-throughput results deposited in PubChem BioAssay by National Center for Advancing Translational Sciences (NCATS).
